BJeLR viability: MLPCN primary cell-based screen for lethality selective to Ras in HRASV12 cells; BJeLR (HRASV12) viability, CellTiter-Glo ATP luminescence, 48 h; inhibition, % (no concentration beside the values); actives 0.17% (n = 300,000); AID 1554, 2009; in the data active = inhibition above about 50%
Sa RN4220 lethal: growth inhibition of S. aureus RN4220, primary screen, OD600 | 16 h | inhibition, % (test concentration not listed) | actives 0.33% (n = 330,000); in the data active = inhibition above about 85%;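 note: plate controls were untreated cells for no effect and reference antibiotic for full effect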
ugtP null kill: growth inhibition of ugtP-null S. aureus, primary screen, RN4220 ugtP deletion, OD600; AID 1259309, 2017; growth inhibition, % (concentration not given with the values); 16 h; actives 0.54% (n = 330,000); in the data active = growth inhibition above about 68%;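 note: plate controls were untreated wells for no effect and antibiotic for full effect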
CCHF vOTU inh-1: CCHFV vOTU protease inhibitors, primary screen, biochemical, Pep-AMC substrate, fluorescence; Crimean-Congo hemorrhagic fever virus L polyprotein viral ovarian tumor (vOTU) protease …; inhibition, % at 11.5 µM; actives 0.55% (n = 370,000); AID 651958, 2012; note: 0% = vehicle wells with enzyme and 100% = no enzyme wells
Mtb hypoxia inh: PubChem AID 1159583; M. tuberculosis hypoxia-regulated fluorescent reporter, fluorescence; fluorescence inhibition, % (test concentration not listed); actives 0.1% (n = 300,000); in the data active = fluorescence inhibition mostly above about 23%, no sharp cut-off; inactive = mostly below about 17%
RecA splice inh: Mtb RecA intein splicing inhibitors, primary screen, biochemical, fluorescence, HTS; cell-free RecA intein splicing; inhibition, % (concentration not given with the values); actives 0.75% (n = 290,000); Protein RecA (Mycobacterium tuberculosis (strain ATCC 25618 / H37Rv)), P9WHJ3; in the data active = inhibition above about 30%;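 note: 0% = vehicle wells and 100% = reference inhibitor control wells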
Target sequence (P9WHJ3 whole entry, looked up, canonical isoform): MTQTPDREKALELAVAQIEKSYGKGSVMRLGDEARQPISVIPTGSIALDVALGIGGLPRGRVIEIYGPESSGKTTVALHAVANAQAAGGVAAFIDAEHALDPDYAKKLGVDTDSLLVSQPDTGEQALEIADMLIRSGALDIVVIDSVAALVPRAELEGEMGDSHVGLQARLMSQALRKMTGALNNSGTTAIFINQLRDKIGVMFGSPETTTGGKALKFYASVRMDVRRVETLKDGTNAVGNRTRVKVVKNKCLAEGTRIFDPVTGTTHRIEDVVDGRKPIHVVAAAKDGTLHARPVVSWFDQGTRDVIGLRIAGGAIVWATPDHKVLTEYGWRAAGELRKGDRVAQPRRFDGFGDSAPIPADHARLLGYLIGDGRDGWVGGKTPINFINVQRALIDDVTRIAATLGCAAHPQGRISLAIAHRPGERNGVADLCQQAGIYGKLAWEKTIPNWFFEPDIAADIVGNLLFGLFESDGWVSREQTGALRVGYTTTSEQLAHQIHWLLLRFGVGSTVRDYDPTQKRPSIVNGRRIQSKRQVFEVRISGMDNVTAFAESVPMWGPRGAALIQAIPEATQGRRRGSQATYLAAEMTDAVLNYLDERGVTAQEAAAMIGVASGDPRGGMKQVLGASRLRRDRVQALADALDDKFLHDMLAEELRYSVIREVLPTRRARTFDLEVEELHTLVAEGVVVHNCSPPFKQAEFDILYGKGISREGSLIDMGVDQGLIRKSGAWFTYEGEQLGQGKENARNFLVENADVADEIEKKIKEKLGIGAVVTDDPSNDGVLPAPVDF
CCHF vOTU inh-2: CCHFV vOTU protease inhibitors, confirmation, biochemical, Pep-AMC substrate, fluorescence; shares compounds with CCHF vOTU inh-1; inhibition, % at 11.5 µM; actives 17% (n = 1,900); Recombinant CCHFV vOTU; AID 686976, 2013
The depositor's hits bear a star; / = no result given. An excerpt weighted towards active compounds, which were near 1.6% of everything screened. Cut-off read from the data, not from the text of the source, unless noted: active = inhibition above about 30%; inactive = the rest.

SMILES	BJeLR viability	Sa RN4220 lethal	ugtP null kill	CCHF vOTU inh-1	Mtb hypoxia inh	RecA splice inh	CCHF vOTU inh-2
C#CCNC(=O)C[C@H]1C[C@@]2(C(=O)OC)C(=C[C@H](C3CCCC3)O[C@@H]2C)N(CCCCCCCC)C1=O	/	/	/	39*	/	/	23
Cc1ccc(S(=O)(=O)N2C(c3ccc(Cl)cc3)CC=C(C(=O)O)C2c2ccccc2F)cc1 (configuration not stated)	/	19	72	/	10	/	/
O=C1Nc2ccccc2C(=O)N2C1C1C(=O)N(Cc3ccccc3)C(=O)C1C2c1cccc(Br)c1 (configuration not stated)	/	6	-3	/	7	/	/
Nc1ccc2nn(-c3cccc4ccccc34)nc2c1	-6	6	-2	60*	/	-28	12
CN1CCS/C1=C/C=C1\SC(=S)N(CC(=O)O)C1=O	-8	1	7	35*	58*	-5	10
c1ccc(C2CN3C(=N2)Sc2ccccc23)cc1 (configuration not stated)	/	7	-11	/	3	/	/
CC(C)CCOC(=O)C1C2C=C[C@]3(CN(Cc4cccs4)C(=O)C13)O2 (some centres not stated)	/	7	-2	/	5	/	/
O=C(O)c1ccc(NC2=C(N3CCOCC3)C(=O)c3ccccc3C2=O)cc1	9	14	-4	57*	-4	4	23
CCOc1cc(Br)cc(C(c2c(C(=O)O)[nH]c3ccccc23)c2c(C(=O)O)[nH]c3ccccc23)c1O	-2	34	-1	43*	-1	10	22
CC(=O)Nc1ccc(SC(CCN2CCC(C(C)(C)C)CCC2=O)c2ccccc2)cc1 (configuration not stated)	/	6	-23	/	0	/	/
CCN(CC)c1nc(N)c2c(N)nc3c(c2c1C#N)CC(c1ccccc1)O3 (configuration not stated)	-12	1	-1	-10	3	-6	/
Cc1cc2cc(CN(Cc3ccco3)C(=S)NCC3CCCO3)c(=O)[nH]c2cc1C (configuration not stated)	0	0	-9	31*	-5	0	-14
N#Cc1cc([N+](=O)[O-])ccc1NC(=O)CSc1n[nH]c(=O)n1C1CC1	/	4	0	32*	1	/	-15
COc1ccccc1NC(=O)c1ccc(NS(=O)(=O)c2ccc(F)c(F)c2F)cc1	-3	-5	3	30*	-1	1	-13
COc1ccc(-c2ccc3c(c2)C2CC3CCN2C(=O)C(C)(C)C)cc1 (configuration not stated)	/	-1	19	4	-9	/	/
CCCCCc1cc(=O)oc2c(C(CCN3CCCCC3)c3ccc(OC)cc3)c(OC)cc(OC)c12 (configuration not stated)	1	/	/	-5	/	23	/
CCOc1ccc2c(c1)C(C)=CC(C)(C)N2C(=O)Nc1ccccc1F	-3	3	10	71*	-1	-1	-100
O=C(Nc1ccc(-c2nc3ccccc3[nH]2)cc1)c1ccc2c(c1)OCO2	6	3	-9	36*	1	1	-39
COc1cc(/C=C/c2ccc3c(Br)cc(Br)c(O)c3n2)ccc1O	39	99*	100*	35*	6	20	-17
COC(=O)CCC(=O)OC1(C)C(=O)C2=CN(C(CO)CO)C(c3ccc(OC)cc3)=CC2=C(Br)C1=O (configuration not stated)	1	/	/	31*	/	-11	18
COCCNC(=S)Nc1ccc(Cl)c(Cl)c1	1	1	-7	8	10	0	/
O=[N+]([O-])c1cc(Br)c2c(c1)CCN2	/	/	/	30*	/	/	1
Cc1cccc(COC[C@H](CC(C)C)N2CCN(C(=O)c3ccc(C(C)(C)C)cc3)CCC2=O)c1	/	/	/	30*	/	/	0
Fc1cccc(CNc2ncnc3ccc(-c4ccc5c(c4)OCO5)cc23)c1	/	-19	14	30*	-8	/	-13
CCCCC[C@H](C)N1C[C@@H](COCc2ccccc2)Oc2cc(N3CC[C@H](O)C3)ccc2S1(=O)=O	/	/	/	40*	/	/	3
SMILES	BJeLR viability	Sa RN4220 lethal	ugtP null kill	CCHF vOTU inh-1	Mtb hypoxia inh	RecA splice inh	CCHF vOTU inh-2
O=C1Nc2ccc(Br)cc2C1(O)c1ccccc1 (configuration not stated)	-6	0	-1	1	-5	-1	/
O=C(O)/C(=C/c1ccc(Cl)c([N+](=O)[O-])c1)c1ccc(S(=O)(=O)N2CCCCC2)s1	/	4	-6	33*	3	/	-4
C=CCC(CC(=O)N(CCO)Cc1ccccc1)C(=O)NC(COC(=O)C(CC=C)CC(=O)OC(C)(C)C)C(C)(C)C (configuration not stated)	/	5	-5	/	-2	/	/
Fc1cccc(Cc2c(-c3ccco3)nc3c(Cl)cc(C(F)(F)F)cn23)c1	/	/	/	31*	/	/	-4
Cc1ccc([C@@H]2CC=C(C(=O)O)[C@H](c3ccc(Cl)cc3)N2S(=O)(=O)c2ccc(C)cc2)cc1	/	/	/	23	/	/	/
O=C(CCl)Nc1cccc(Oc2cnccn2)c1	0	1	-4	6	16	8	/
CCCCOCCCNC(=O)C[C@H]1C[C@@]2(C(=O)OC)C(=C[C@H](C(C)(C)C)O[C@@H]2C)N(Cc2ccc3c(c2)OCO3)C1=O	/	/	/	37*	/	/	18
CCCCCCCCN1C(=O)[C@H](CC(=O)NCc2ccccc2)C[C@@]2(C(=O)OC)CCCCC=C12	/	/	/	40*	/	/	31*
O=C1C=CC(=O)c2c(O)c(CO)c(CO)c(O)c21	/	/	/	78*	/	/	69*
C/C(C=NNc1nnc2c(n1)[nH]c1c(C)cccc12)=C\c1ccco1	/	0	0	/	6	/	/
COC(=O)[C@]12C[C@H](CC(=O)NCCc3ccccc3OC)C(=O)N(CCc3ccc(OC)c(OC)c3)C1=C[C@H](C(C)C)O[C@@H]2C1CC1	/	/	/	14	/	/	/
CC(C)c1nc(CN(C)C(=O)NC(C(=O)NC(Cc2ccccc2)CC(O)C(Cc2ccccc2)NC(=O)OCc2cncs2)C(C)C)cs1 (configuration not stated)	/	5	-7	/	-11	/	/
Cc1ccc(S(=O)(=O)N2[C@@H](c3ccc(Br)cc3)C(C(=O)O)=CC[C@H]2c2ccc(Cl)cc2)cc1	/	19	16	39*	-2	/	15
CC[n+]1c(C)sc2c(C)cc(C)cc21	4	2	8	10	/	-2	/
O=C1CC(N2CCOCC2)=NN1c1ccc([N+](=O)[O-])cc1	-3	4	-2	104*	0	2	2
O=C(COC(=O)c1ccc([N+](=O)[O-])s1)NC(=O)NCc1ccccc1	-3	18	23	53*	10	-3	48*
Cc1cccc(NC(=S)NN=C2CCCCc3ccccc32)c1	/	-1	19	/	-2	/	/
